Test results taken from PubChem BioAssay (NCATS).
“And” between values parts separate entries of the source, which are not always exact repeats. Equal entries are not always repeated. Records with an inconclusive call do not appear. Where a call stands in place of a potency, no number is given. The source made the active and inactive calls. Unless noted, calls come from the whole dose curve; as a rule, active = well fitted curve in the direction sought with a large enough effect; inconclusive = small, poorly fitted or top-dose-only effect, or another doubt; inactive = no such curve, though single readings can be large; an effect the other way counts as inactive or inconclusive.

Legend:
[1] = target: alpha-glucosidase (Oryza sativa, rice) (UniProt Q653V4); experiment: Counterscreen for Glucocerebrosidase Inhibitors: qHTS Assay for Rice alpha-Glucosidase at pH 5.0 (AID 997)
How it was run: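 Rice alpha-glucosidase (4 nM final) with 400 uM 4-methylumbelliferyl-alpha-D-glucopyranoside in citrate buffer pH 5.0, 20 min at room temperature, stopped at pH 10; fluorescence 365/440 nm, compounds 0.7 nM–77 uM, AC50 from Hill fits.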

[2] = qHTS Assay for Lipid Storage Modulators (AID 1519; calls by dose curve); settings: Drosophila S3 cells, BODIPY lipid droplet/cell ratio, laser cytometry, cells loaded with oleic acid
How it was run: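 Cells seeded at 5,000 per well were treated with compounds over a concentration series and loaded with oleic acid (400 uM, as added). Lipid droplet fluorescence (488 nm excitation, 500-530 nm channel) was read by laser-scanning cytometry and normalized to 20 uM Triacsin C.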

[3] = target: DNA repair nuclease/redox regulator APEX1 (Homo sapiens) (UniProt P27695); experiment: qHTS Validation Assay for Inhibitors of the Human Apurinic/apyrimidinic Endonuclease 1 (APE1) (AID 1705;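 note: TAMRA fluorescence gain over two minutes as APE1 cuts a quenched THF abasic duplex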)
Chain of DNA repair nuclease/redox regulator APEX1 (Homo sapiens) (P27695 whole entry, looked up): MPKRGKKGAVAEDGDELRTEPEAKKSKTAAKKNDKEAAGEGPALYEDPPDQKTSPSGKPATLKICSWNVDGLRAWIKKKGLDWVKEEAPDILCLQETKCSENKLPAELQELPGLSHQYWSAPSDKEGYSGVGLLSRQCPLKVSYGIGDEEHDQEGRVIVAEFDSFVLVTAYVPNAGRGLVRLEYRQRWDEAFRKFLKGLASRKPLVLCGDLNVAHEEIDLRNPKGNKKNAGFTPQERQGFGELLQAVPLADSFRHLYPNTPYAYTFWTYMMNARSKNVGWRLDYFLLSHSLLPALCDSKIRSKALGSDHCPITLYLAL
How it was run: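 Fluorogenic double-stranded THF abasic-site substrate (5'-TAMRA/3'-BHQ-2), 50 nM final. Enzyme preincubated with compound 15 min at room temperature, then substrate added. Kinetic fluorescence (ex 525/em 598 nm) read three times at 60 s intervals; activity taken as third-minus-first read difference.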

[4] = Counterscreen for APE1 Inhibitors: Fluorescent Dye Displacement Validation Assay (AID 1707)
How it was run: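 Compounds are scored by their ability to displace Thiazole Orange (250 nM) from a 50 nM TAMRA-tagged duplex bearing a tetrahydrofuran abasic site. Buffer is 50 mM Tris-HCl pH7.5, 50mM NaCl, 2 mM MgCl2, 0.01% Tween-20.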

[5] = target: Endonuclease 4 (Escherichia coli (strain K12)) (UniProt P0A6C1); experiment: Counterscreen for APE1 Inhibitors: qHTS Validation Assay for Inhibitors of Endonuclease IV (AID 1708)
How it was run: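 Enzymatic AP-site incision assay using a double-stranded THF substrate labelled with TAMRA and BHQ-2; released fluorescence signals activity. Enzyme 2 nM, substrate 50 nM, 15 min compound preincubation.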

[6] = qHTS for differential inhibitors of proliferation of Plasmodium falciparum line 7G8 (AID 1815);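 note: parasite growth measured after three days of incubation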; note: potency is the fitted concentration of half-maximal effect
[7] = qHTS for differential inhibitors of proliferation of Plasmodium falciparum line GB4 (AID 1816); settings: Potency: Plasmodium falciparum GB4 proliferation inhibition;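 note: parasite growth measured after 72 h incubation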; note: potency is the fitted concentration of half-maximal effect
[8] = qHTS for differential inhibitors of proliferation of Plasmodium falciparum line D10 (AID 1877);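 note: parasites grown with compound for 72 h before DNA staining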; note: potency is the fitted concentration of half-maximal effect
[9] = qHTS for differential inhibitors of proliferation of Plasmodium falciparum line 3D7 (AID 1876); note: potency is the fitted concentration of half-maximal effect
[10] = measured here: cell count channel max response
[11] = measured here: lipid channel max response

Structure (SMILES)	outcome [1]	activity change, negative = inhibition ([2]; at 25.7 µM (top of the series))	activity change, negative = inhibition ([2]; at 57.5 µM (top of the series))	max response [2, 10]	max response [2, 11]	Potency [3]	outcome [4]	Potency [5]	Potency [6]	Potency [7]	Potency [8]	Potency [9]
CC[N+](C)(C)c1cccc(O)c1	inactive	1% (inactive)	8.9% (inactive) and 0.601% (inactive)	22.3% and 9.17% and -28.2%	23.6% and 20.6% and -27.6%	inactive	inactive	inactive	inactive	inactive	–	–
CCCOc1ccccc1-c1nc2n[nH]nc2c(=O)[nH]1	inactive	-0.67% (inactive)	9.88% (inactive) and -1.66% (inactive)	4.38% and 27.6% and 39.3%	5.08% and 45.2% and 35.5%	inactive	inactive	–	–	–	inactive	–
Nc1c2c(nc3ccccc13)CCCC2O (centres undefined)	–	–	0.679% (inactive) and 0.738% (inactive)	14.7% and -14.6%	13.3% and -15.3%	inactive	inactive	–	inactive	–	inactive	–
CN=C(NC#N)NCCSCc1nc[nH]c1C	inactive	–	0.49% (inactive) and 5% (inactive)	19.1% and 8.99%	19.5% and 21.3%	–	inactive	inactive	–	inactive	inactive	inactive
Fc1ccc(C(c2ccc(F)cc2)N2CCN(C/C=C/c3ccccc3)CC2)cc1	–	–	-1.34% (inactive)	15.3%	15.1%	inactive	inactive	–	3.98 µM (active)	4.47 µM (active)	11.2 µM (active)	12.6 µM (active)
COCC(=O)O[C@]1(CCN(C)CCCc2nc3ccccc3[nH]2)CCc2cc(F)ccc2[C@@H]1C(C)C	inactive	–	-12.5% (inactive)	-3.1%	-16.1%	inactive	inactive	–	2.24 µM (active)	0.141 µM (active)	8.91 µM (active)	3.16 µM (active)
c1cc(CN2CCCCC2)cc(OCCCNc2nc3ccccc3s2)c1	inactive	–	-4.93% (inactive)	18.9%	13%	inactive	inactive	–	7.08 µM (active)	6.31 µM (active)	8.91 µM (active)	2.51 µM (active)
CC(=O)Oc1cc(C(C)C)c(OCCN(C)C)cc1C	inactive	-0.785% (inactive)	–	-9.94%	-5.49%	inactive	inactive	–	–	–	inactive	inactive
Cc1scc2c1N(C(=O)CN1CCN(C)CC1)c1ccccc1NC2=O	inactive	-2.57% (inactive)	0.86% (inactive) and 1.7% (inactive) and 0.0907% (inactive)	-8.48% [middle of 4 runs]	–	inactive	inactive	inactive	–	–	–	–
CCn1ccnc1CC1COc2ccccc2O1 (centres undefined)	–	–	1.49% (inactive)	56.5%	60.7%	inactive	inactive	–	–	–	inactive	inactive
OCCN1CCN(CCCN2c3ccccc3C=Cc3ccccc32)CC1	inactive	–	-1.21% (inactive)	45.9%	45.9%	inactive	inactive	inactive	3.16 µM (active) and 3.98 µM (active)	5.01 µM (active) and 4.47 µM (active)	10 µM (active)	11.2 µM (active) and 8.91 µM (active)
Cc1ccc(=O)n(-c2ccccc2)c1	inactive	–	1.81% (inactive)	6.64%	9.28%	inactive	inactive	–	inactive	inactive	inactive	inactive
NC(=O)N1c2ccccc2C=Cc2ccccc21	inactive	-0.889% (inactive)	–	-0.817%	-5.44%	inactive	inactive	inactive	inactive	inactive	inactive	inactive
Cc1nc2sccn2c(=O)c1CCN1CCC(=C(c2ccc(F)cc2)c2ccc(F)cc2)CC1	inactive	–	-1.04% (inactive)	26.4%	25.6%	inactive	inactive	inactive	7.08 µM (active)	10 µM (active)	10 µM (active)	11.2 µM (active)
O=c1[nH]c(=O)n([C@H]2C[C@H](O)[C@@H](CO)O2)cc1Br	inactive	–	-1.72% (inactive) and -8.79% (inactive)	5.46% and -18.7%	1.8% and -25.8%	inactive	inactive	inactive	inactive	inactive	inactive	inactive
NCCCNCCSP(=O)(O)O	inactive	–	2.83% (inactive)	11.3%	15.5%	inactive	inactive	inactive	inactive	inactive	inactive	inactive
CCCN(CCC)C(=O)C(CCC(=O)O)NC(=O)c1ccccc1 (centres undefined)	–	–	2.72% (inactive)	19.5%	23.3%	inactive	inactive	–	inactive	inactive	inactive	inactive
O=C(O)CN(CCOCCOCCN(CC(=O)O)CC(=O)O)CC(=O)O	inactive	–	0.929% (inactive)	-9.11%	-9.56%	inactive	inactive	–	inactive	inactive	inactive	inactive
C[C@]12CCC(=O)C=C1CC[C@@H]1[C@@H]2CC[C@@]2(C)[C@H]1CC[C@]2(O)C(=O)CO	inactive	–	-0.711% (inactive)	15.6%	12.1%	inactive	inactive	–	–	–	–	–
CCN1CCC[C@H]1CNC(=O)c1c(O)c(Cl)cc(Cl)c1OC	–	–	1.67% (inactive) and 3.44% (inactive)	12.1% and 6.79%	12.8% and 10.2%	inactive	inactive	–	inactive	inactive	inactive	inactive
